We go through 40 compounds from PubChem BioAssay (NCI).

Compounds without any hit were thinned out: in the full panel of roughly 83,000, 20% have a hit.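 Growth was measured after 48 h exposure to one concentration of compound in 96-well plates. Values under 10 count as active.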 Active and inactive are the calls of the source.

For this assay, the system named is SR leukemia. Briefly: NCI-60 one-dose screen, 48 h (100 = growth as untreated, 0 = no growth, -100 = all killed). Particulars: 10 µM unless noted. The method, then: Growth inhibition of the SR human tumor cell line is measured as a screen for anti-cancer activity. Cells are grown in 96 well plates and exposed to the test compound for 48 hours. Compounds are tested at a single concentration, which is 10^-5 M for most compounds. The reported endpoint is percent growth (GI% or GIPRCNT), where numbers from 0 - 100% represent growth inhibition, and numbers from -100% - 0 represent cell death. For example, a value of 40 represents 60% growth inhibition. A value of 0 means no net growth occurred over the course of the experiment. A value of -40 indicates 40% of cells at the beginning of the experiment died by the end of the experiment. A value of -100 means all cells are dead at the end of the experiment.
NCI-60 Human Tumor Cell Lines Screen was performed using the standard one-dose NCI protocol, which is described in more detail at https://dtp.cancer.gov/discovery_development/nci-60/default.htm.
Compounds with GIPRCNT values below 10 were considered active. Activity score was based on GIPRCNT using the following formula: […]
Score is 0 for GIPRCNT values of 100 or above, 50 for GIPRCNT values of 0, and 100 for GIPRCNT values of -100.
For the compound `CCn1cc(C(=O)N/N=C/c2cccc(F)c2)c(=O)c2cc(F)c(N3CCNC(C)C3)c(F)c21` (stereo not given), the growth was -29.2% (active). Turning to `c1ccc(-c2ccc3c(c2)C2(CCNCC2)CN3)cc1`, the growth is 96% (inactive). Consider `O=CN1N=C(c2cccc(Nc3ccnc4cc(Cl)ccc34)c2)CC1c1ccc(Cl)cc1` (stereo not given), for which the growth is 8.98% (active). As to `O=S(=O)(Nc1ccc2ccccc2c1)c1ccc(-c2cnc(C3CC3)o2)cc1`, the growth is 16.5% (inactive). Regarding `Nc1nc2ccccc2c2c(=O)c3cc(Cl)ccc3sc12`, the growth was 94.8% (inactive). For the compound `COc1ccc(-c2nc(SCC(=O)Nc3nc4ccc(C)cc4s3)[nH]c(=O)c2C#N)cc1OC`, the growth is 75.2% (inactive).

In the case of `COc1ccc2c(O)c(/C=C3\N=Nc4ncccc43)oc2c1C[C@@H]1CCNC[C@H]1F`, the growth is -22.1% (active). On to `COc1cc(C[C@H]2COc3cc(O)cc(O)c3C2=O)ccc1O`, for which the growth was 19% (inactive). In the case of `COc1ccc(-c2nc3c(c(-c4ccc(Cl)cc4)nn3-c3ccccc3)c(-c3ccccc3)c2C#N)cc1`, the growth is 114% (inactive).

Turning to `CC(C)(Sc1cc(C(C)(C)C)c(O)c(C(C)(C)C)c1)Sc1cc(C(C)(C)C)c(OC(=O)CCC(=O)O)c(C(C)(C)C)c1`, the growth is 78.6% (inactive). Regarding `Cc1cccc(-c2nc(C(C)C)sc2-c2ccnc(NCCCNS(=O)(=O)c3ccc(Cl)cc3)c2)c1`, the growth was 54.6% (inactive). The value for `Clc1cccc(C2Cc3cnccc3-c3[nH]c4ccncc4c32)c1` (stereo not given) was 36.5% (inactive); that for `CC1SC(c2ccccc2O)N(NC(=O)CCC(=O)c2nc3ncccc3[nH]2)C1=O` (stereo not given) was 109% (inactive). Regarding `Cc1cc(O)cc(-c2nn(C)cc2-c2cc(N3CCOCC3)nc(-c3cccnc3)n2)c1`, the growth is 15% (inactive). The value for `Clc1ccc(Nc2nnc(CNc3ccccc3)c3ccccc23)cc1` was -9.19% (active); that for `Cc1cccc(N=Nc2cccc(C)c2)c1` was 108% (inactive). As for `O=C(Cc1ccc(/C=C/C(=O)c2ncc[nH]2)cc1)Nc1cc(F)c(F)c(F)c1`, the growth was 14.9% (inactive).

Turning to `O=C(Nc1ccc(Nc2ccncc2)cc1)c1ccc(Nc2ccnc3ccc([N+](=O)[O-])cc23)cc1`, the growth was -14.2% (active). Take `c1csc(-c2cn3nc(-c4c[nH]c5ccccc45)sc3n2)c1`: the growth is 14.5% (inactive). The value for `Cc1cc(=O)oc2cc(Oc3nc(Br)cn4c(Br)cnc34)ccc12` was 69.4% (inactive); that for `COc1ccc(C(c2cc(OC)c(OC)c(OC)c2)N2CCCCC2)cc1` (stereo not given) was 18.5% (inactive); that for `Cc1nc2sc(C(=O)Nc3cccc(Cl)c3C)c(N)c2cc1C(=O)/C=C/c1ccccc1` was 14.2% (inactive). The value for `COC(=O)c1sccc1-c1cc(O)c(C(=O)Nc2ccccc2)s1` was 92.8% (inactive); that for `CN(C)CCCn1c2c(c3ccncc3c1=O)C(=O)c1ccccc1-2` was -26% (active). Turning to `Cc1c(O)cc(-c2cnc(N/N=C/c3ccccc3)s2)c(O)c1C`, the growth was 95.3% (inactive). Consider `O=C1CCCC1[n+]1ccccc1` (stereo not given), for which the growth is 127% (inactive). Take `CC(C)(C)c1ccc(C(=O)N/N=C/c2ccc(O)cc2O)cc1`: the growth is 19.8% (inactive). For `Cn1c(=O)c2[nH]c(SC/C(=N/O)c3ccc(Br)cc3)nc2n(C)c1=O`, the growth is 60.4% (inactive). The value for `Nc1nc(C(=O)N/N=C/c2ccc(F)cc2)nn1-c1ccc(S(N)(=O)=O)cc1` was 98.5% (inactive); that for `COc1cc(/C=C/C(=O)c2cccc(-n3cc(-c4ccc(Cl)cc4)[nH]c3=O)c2)ccc1O` was 33% (inactive); that for `O=C(Nc1cc(Cl)ccc1O)c1ccccc1Nc1ccnc(C(F)(F)F)c1` was -26.3% (active). As for `Nc1cc(C(=O)O)cc(-n2c(O)c(C=C3N=c4ccccc4=N3)sc2=S)c1`, the growth is 121% (inactive). For the compound `O=C1Nc2ccccc2/C1=N/N1C(=O)CN(CCCl)C1=O`, the growth is 104% (inactive).

For `CC1(C)CC[C@]2(CO)CC[C@]3(C)[C@](O)([C@H](O)C[C@@H]4[C@@]5(C)CCCNC(C)(C)[C@@H]5CC[C@]43C)[C@@H]2C1`, the growth was 3.98% (active). As to `COC(=O)[C@@]1(C)CC[C@]2(C)CC[C@]3(C)C4=CC=C5C(=CC(=O)C(O)=C5C)[C@]4(C)[C@@H](O)C[C@@]3(C)[C@@H]2C1`, the growth is -6.62% (active). Take `CCN(CCNc1ccc(C)c2sc3cc(Cl)ccc3c(=O)c12)CC(C)(C)O`: the growth was 49.6% (inactive). Consider `c1ccc(Cn2cc3c(c2-c2ccccc2)CCc2cnoc2-3)cc1`, for which the growth is 37.3% (inactive). `C/C(=N\Nc1ccccc1)c1ccc(NC2=CC(=O)c3ccccc3C2=O)cc1`: the growth is 59.2% (inactive). Regarding `CC1=Nc2cnc(Nc3ccc(N4CCCCC4)cc3)nc2Nc2ccccc21`, the growth was 34% (inactive). Regarding `C=C(C)[C@@H]1CC[C@]2(COC3CCCCO3)CC[C@]3(C)[C@H](CC[C@@H]4[C@@]5(C)C=C(C=O)C(=O)C(C)(C)[C@@H]5CC[C@]43C)[C@@H]12` (stereo not given in full), the growth was -5.54% (active).
